# Compound activity: PubChem, several laboratories
# Compounds with a hit are over-represented: about 4.8% of the library has one in this group of screens.
# DAX1 inh-1 – DAX1 (NR0B1) inhibition, primary screen; HEK293T StAR-luciferase reporter, SF-1/DAX-1 repression relief; inhibition, % at 6.8 µM; 370,000 tested, 1.1% active; AID 652010;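 active = inhibition above the mean over all tested compounds plus 3 SD, cut at about 3.6% in these data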;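 note: 0% = DAX-1 cells with DMSO and 100% = cells lacking DAX-1 with DMSO; higher inhibition means more luminescence from relief of DAX-1 repression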
# hcDAF12 agonist – H. contortus DAF-12 activation, primary screen; HEK293 hcDAF-12 lit1-tk-luc reporter, luminescence; 0% DMSO, 100% Δ7-dafachronic acid; activation, % at 6.8 µM; 370,000 tested, 1.4% active;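 active = activation above the mean of all tested compounds plus 3 SD, cut at about 5.5% in these data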;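 note: 100% = response to 3 µM Δ7-dafachronic acid high control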
# DAX1 inh-2 – inhibitors of human orphan nuclear receptor DAX1 (NR0B1) | P51843 | HEK293 Gal4-DAX1 luciferase reporter, luminescence | inhibition, % at 6.75 µM | 340,000 tested, 0.99% active | AID 504766;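 active = inhibition above the mean over all tested compounds plus 3 SD, cut at about 4.2% in these data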;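 note: 0% = DAX1-transfected cells with DMSO and 100% = empty-vector control cells with DMSO; inhibition shows as a rise in luminescence from relieved DAX1 repression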
# hgDAF-12 ag – agonists of H. glycines DAF-12 nuclear receptor; activation, % at 6.8 µM; 370,000 tested, 1.8% active; HEK293 GAL4-hgDAF12 UAS-luciferase reporter, agonist luminescence; normalized to butyrate control;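 active = activation above a cutoff set at the mean of all screened compounds plus 3 SD, cut at about 10% in these data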;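 note: 0% = DMSO wells and 100% = sodium butyrate wells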
# Rev-erbA mod – modulators of human Rev-erb alpha DNA binding | Rev-erbα–FITC-DNA binding, fluorescence polarization, 90 min | activity, % at 10 µM | 370,000 tested, 0.79% active;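 active = activity above about 14%, limit read from the data; passing the limit was not always enough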;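 note: 0% = DMSO wells with 35 nM protein and 100% = DMSO wells with 750 nM protein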
# Target sequence (P20393 whole entry, looked up): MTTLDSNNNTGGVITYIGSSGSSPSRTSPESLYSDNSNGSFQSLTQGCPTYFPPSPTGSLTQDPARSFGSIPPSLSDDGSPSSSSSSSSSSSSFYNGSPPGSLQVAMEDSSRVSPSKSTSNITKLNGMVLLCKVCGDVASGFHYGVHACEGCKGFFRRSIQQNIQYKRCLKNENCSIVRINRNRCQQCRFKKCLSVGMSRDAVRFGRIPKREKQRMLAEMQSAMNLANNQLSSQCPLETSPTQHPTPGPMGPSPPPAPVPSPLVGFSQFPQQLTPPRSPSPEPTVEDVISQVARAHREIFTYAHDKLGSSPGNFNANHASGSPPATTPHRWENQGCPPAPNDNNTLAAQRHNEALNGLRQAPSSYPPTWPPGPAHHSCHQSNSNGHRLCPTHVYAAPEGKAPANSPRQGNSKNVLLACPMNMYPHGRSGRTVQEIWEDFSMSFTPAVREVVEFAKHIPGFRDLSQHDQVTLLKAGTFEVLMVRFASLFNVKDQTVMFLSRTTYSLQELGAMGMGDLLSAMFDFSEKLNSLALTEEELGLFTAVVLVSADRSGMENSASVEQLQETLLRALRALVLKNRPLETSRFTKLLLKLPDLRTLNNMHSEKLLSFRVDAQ
# ssDAF-12 act – activators of S. stercoralis DAF-12 nuclear receptor | AID 652126 | 370,000 tested, 1% active | activation, % at 6.8 µM | HEK293 ssDAF-12/GRIP1 lit1-tk-luc reporter, luminescence; % of 3 µM dafachronic acid response;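 active = activation above the mean over all tested compounds plus 3 SD, cut at about 0.9% in these data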;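 note: 0% = DMSO-only wells and 100% = 3 µM delta7-dafachronic acid wells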
# Numbers without * were called inactive; . = no result given.
SMILES,DAX1 inh-1,hcDAF12 agonist,DAX1 inh-2,hgDAF-12 ag,Rev-erbA mod,ssDAF-12 act
Cc1ccc(-c2cc(C(=O)NN=Cc3cccc4ccccc34)[nH]n2)cc1C,-2,0,.,12*,-10,-1
O=C(Nc1cccc(-c2nc3ccccc3s2)c1)c1cc(-n2cnnc2)ccc1Cl,.,.,-1,.,.,.
COCCn1c(SCC(=O)Nc2ccccc2OC)nc2c([nH]c3ccccc32)c1=O,-2,4,-1,0,-6,0
O=C(N/N=C/c1ccncc1)c1sc2ccccc2c1Cl,3.9*,2,0,2,3,-2
COc1ccc(C(=O)C2CCN(C(=O)c3ccc(C)cc3)CC2)cc1,-2,-3,-2,-4,2,-2
COc1cc(C(=O)NCc2ccncc2)cc(OC)c1OC,0,2,2,0,-9,-1
COc1ccc(-c2cc(-c3ccc(OC)cc3)[nH]n2)cc1,0,-2,-1,7,.,0
O=C(/C=C\c1ccccc1[N+](=O)[O-])Nc1ccccc1,1,4,3,11*,-6,0
COc1cc(/C=C2/C(=N)N3N=C(CC(=O)N4CCOCC4)SC3=NC2=O)ccc1OCc1ccc(F)cc1,3.8*,3,1,9,-1,0
C(=Cc1cnnc2ccccc12)c1ccccc1,2,3,2,13*,4,1
CCOC(=O)C1=C(C)N=c2s/c(=C/c3ccc(OCC(=O)O)cc3)c(=O)n2C1c1ccc(OC)cc1OC (stereo unspecified),1,0,-1,1,8,1.8*
COc1ccccc1N1CCN(C(=O)c2cc3c(C)nn(-c4ccccc4)c3s2)CC1,-2,-1,.,-2,-21,-2
O=C(O)COc1ccccc1C=NNC(=O)Cc1cc(=O)[nH][nH]1,1,0,.,1,-5,0
COc1cc(C(=O)Nc2ccc(NC(=O)c3ccccc3)nc2)cc(OC)c1OC,-1,-3,1,-1,-8,-1
CCCc1cc(=O)oc2cc(OC(C)C(=O)NCC3CCC(C(=O)O)CC3)c(Cl)cc12 (stereo unspecified),1,-1,4.5*,1,-7,-1
Cc1cc(N/C=C(\C#N)S(=O)(=O)c2ccccc2Cl)nc(C)n1,0,1,0,1,-1,-1
NC(=O)c1ccsc1NC(=O)c1cccs1,2,3,0,4,-5,-1
CC(C)c1ccc(NC(=S)N2CCCC2)cc1,3.9*,5,2,6,0,0
O=C(NC1CCCCC1)c1cc(C(=O)c2ccccc2Br)c[nH]1,0,-2,6.4*,-2,-5,-2
CC(=O)OCC(=O)C1(O)CCC2C3CCC4=CC(=O)CCC4(C)C3C(O)CC21C (stereo unspecified),3.7*,0,0,-3,-9,-1
CC(=NNc1cc(C)c2cc(C)ccc2n1)c1ccccn1,-7,-1,.,-3,5,-1
COc1cc2c(cc1N)-c1ccc(N)cc1C2=O,2,1,1,8,-23,-1
C[C@@H]1CN([C@@H](C)CO)C(=O)CCCn2nncc2CO[C@@H]1CN(C)C(=O)Nc1ccnc(N2CCOCC2)c1,1,0,6.2*,0,3,-1
O=C(O)CCC(=O)/C=C/c1ccccc1,-1,-2,2,1,-3,-1
CC(=O)c1oc2ccccc2c1NC(=O)CCCN1C(=O)c2ccccc2C1=O,4,5.8*,0,6,2,0
SMILES,DAX1 inh-1,hcDAF12 agonist,DAX1 inh-2,hgDAF-12 ag,Rev-erbA mod,ssDAF-12 act
CCN1CCN(C(=O)c2cc3c(s2)-c2c(C)cccc2OC3)CC1,.,.,5.9*,.,.,.
Cc1ccc(CNC(=O)Nc2cccc(C)c2)cc1,0,4,-1,13*,0,-1
Cc1ccc2cc(CCNC(=O)c3ccco3)c(=O)[nH]c2c1C,4.4*,6.5*,3,13*,0,0
O=C(O)CC(CC(=O)Nc1ccc(F)c(Cl)c1)c1ccc(Cl)cc1Cl (stereo unspecified),0,-1,10*,1,-2,-2
COC(=O)c1cccc(NC(=O)CSc2nnc(COc3ccc(C#N)cc3)n2-c2ccccc2)c1,-1,-2,5.1*,0,4,-1
COCCCNCCCCOc1ccc(OCc2ccccc2)cc1,1,3,0,6,-3,-1
COc1ccc(CNC(=O)C2CCNCC2)cc1,0,-1,1,1,3,-1
Cc1cnc(-c2nc3ccccc3n2C(C(=O)NC(C)(C)C)c2ccncc2)cn1 (stereo unspecified),1,-1,.,11*,5,0
O=C(NCCc1ccc(O)cc1)c1[nH]c(C(F)(F)F)nc1-c1ccccc1,2,-2,.,0,1,-1
CC(C)NC(=O)N[C@H]1C[C@@H]2O[C@@H](CO)CC[C@@H]2O[C@@H]1CCc1ccc(-c2ccccc2F)cc1,0,-2,.,-2,-4,0
Cc1cc(NC(=O)COc2ccccc2C(N)=O)no1,3,1,4.8*,7,-2,0
COc1ccccc1CC(=O)Nc1ccc([N+](=O)[O-])cc1O,0,1,5.9*,-1,5,0
Cc1cccc(S(=O)(=O)NNC(=O)c2cc(-c3ccc(F)cc3)nc3ccccc23)c1,1,-2,4.3*,3,0,-1
CC1(C)CC(=O)c2cc(C(=O)NC3CCSC3=O)c(=O)n(-c3ccc(Cl)cc3)c2C1 (stereo unspecified),0,-1,0,-1,3,-1
COC(=O)[C@]12C[C@H](CC(=O)N3CCOCC3)C(=O)N(Cc3ccc(Cl)cc3Cl)C1=C[C@H](C(C)(C)C)O[C@@H]2C,-1,0,.,2,6,-1
Cc1ccc(S(=O)(=O)N2CCC(=O)N(C(COCc3cccc(Cl)c3)Cc3ccccc3)CC2)cc1 (stereo unspecified),0,-3,-1,1,3,-2
O=c1[nH]c2ccccc2nc1-c1c[nH]c2ccccc12,1,6.5*,2,3,-5,0
CCCC(=O)Nc1nc(-c2ccc(OC)cc2)cs1,0,0,0,4,0,-1
c1ccc(SCCN2CCc3ccccc3C2)cc1,1,0,-1,5,1,0
CCCN1CCS(=O)(=O)N(Cc2cn(Cc3ccc(F)cc3)nn2)C(C(=O)OC)C1 (stereo unspecified),0,-3,.,0,-4,0
